# The list is not random: actives were taken first. Their share in the collection is about 1.7%.
# GLP-1R inv ag: qHTS of GLP-1 Receptor Inverse Agonists (Inhibition Mode); Potency, µM (series often up to 38.3 µM), for the others: at the highest dose activity change, negative = inhibition, actives largely listed as inhibitors; HEK293 GLP-1R CRE-luciferase, luminescence, 24 h; GLP-1R form is constitutively active; AID 624417, 2012; Glucagon-like peptide 1 receptor (Homo sapiens), P43220; 410,000 compounds, 1.6% hits; also: % is scaled to controls: 0 for no effect and ±100 for the full control effect; nearly all actives have a fitted effect of over 55% in size
# Target sequence (P43220 whole entry, looked up): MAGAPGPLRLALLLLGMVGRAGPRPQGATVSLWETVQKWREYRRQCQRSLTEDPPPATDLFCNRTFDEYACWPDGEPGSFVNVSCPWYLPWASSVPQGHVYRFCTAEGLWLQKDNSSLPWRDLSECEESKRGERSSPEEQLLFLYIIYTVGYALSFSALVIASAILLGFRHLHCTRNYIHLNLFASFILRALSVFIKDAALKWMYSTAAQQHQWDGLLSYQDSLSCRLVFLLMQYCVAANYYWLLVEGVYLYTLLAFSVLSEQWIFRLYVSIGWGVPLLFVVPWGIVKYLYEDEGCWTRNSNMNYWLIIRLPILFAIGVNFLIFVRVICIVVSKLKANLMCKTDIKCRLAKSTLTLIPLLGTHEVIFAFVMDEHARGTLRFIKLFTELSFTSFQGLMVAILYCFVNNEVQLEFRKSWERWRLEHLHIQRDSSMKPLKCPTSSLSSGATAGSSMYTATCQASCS
#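 Inverse agonism was detected as reduced cAMP-driven luciferase luminescence after 24 h compound treatment. The cells were HEK293 clones expressing constitutively active human GLP-1R with the reporter. Reporter-only and GPR119 cell lines served as counterscreen controls.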
# RGS4 inhibitor: Inhibitors of Regulator of G Protein Signaling (RGS) 4: qHTS. AID 504845, 2011. Transcreener GDP fluorescence polarization, RGS4-accelerated GTP hydrolysis. Potency, µM (highest dose often 114 µM), without a hit: top-dose activity change, negative = inhibition, most hits filed as inhibitors. 390,000 compounds, 0.039% hits; also: % is scaled to controls: 0 for no effect and ±100 for the full control effect; nearly all actives have a fitted effect of over 75% in size
# Target sequence (P49798 whole entry, looked up): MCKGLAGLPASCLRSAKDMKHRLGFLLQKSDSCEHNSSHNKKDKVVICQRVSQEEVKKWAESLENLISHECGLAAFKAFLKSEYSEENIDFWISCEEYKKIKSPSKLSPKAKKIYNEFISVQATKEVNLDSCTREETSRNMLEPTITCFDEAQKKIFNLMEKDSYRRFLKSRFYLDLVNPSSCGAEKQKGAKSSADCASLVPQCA
#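 MLSMR compounds (23 nl, pin-transferred) preincubated 10 min at room temperature with a 500nM (2x) first reagent, then RGS4 at 900nM (2x) plus Transcreener GDP mix added; fluorescence polarization (620/688 nm) read before and after 90 min at 30 °C.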
# GLP-1R agonist: qHTS of GLP-1 Receptor Agonists; Glucagon-like peptide 1 receptor (Homo sapiens), P43220; HEK293 GLP-1R CRE-luciferase, luminescence, 4-6 h; cells express a hypersensitive GLP-1R form; Potency, µM (series often up to 45.6 µM), inactives show top-dose activation, most hits filed as activators; 380,000 compounds, 0.007% hits; AID 624172, 2012; also: % of control where 0% means no effect
# PTHR1 ag: qHTS for PTHR1 Agonists: Primary Screen | Parathyroid hormone/parathyroid hormone-related peptide receptor (Homo sapiens), Q03431 | HEK293 GP2 PTHR1 cells, GloSensor cAMP luminescence, 1 h | Potency, µM (highest dose often 115 µM), for inactives: top-dose activation, usual class: activators | 410,000 compounds, 0.075% hits; also: nearly all actives have a fitted effect of over 55% in size
#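 HEK-293-derived GP2 cells expressing PTHR1 and a GloSensor cAMP reporter, 3,000/well, plated overnight, given luciferin plus IBMX (each 0.5 mM as added) for 1 h at 37 °C, then compound for 1 h at 37 °C. Luminescence was read after 15 min at room temperature.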
# HEK293 tox: qHTS of GLP-1 Receptor Inverse Agonists: Cytotox Screen. HEK293 cAMP-luciferase reporter cells, luminescence, 24 h. Potency, µM (series often up to 38.3 µM), inactives show top-dose activity change, negative = inhibition, actives largely listed as inhibitors. 410,000 compounds, 0.13% hits;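 also: loss of luciferase light is scored as toxicity; % is scaled to controls: 0 for no effect and ±100 for the full control effect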
#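 Cells in DMEM/10% Nu serum/1% pen-strep, 1536-well format. Pre-incubated 12 h, dosed with 23 nL compound, incubated a further 24 h. Luciferase detection, 12 min at room temp, luminescence.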
# * = called active by the depositor; i = inactive; ? = inconclusive; nt = no result given; [ ] = dose if it differs, or a comment. Calls follow the shape of the dose curve; as a rule, active = well fitted curve in the direction sought with a large enough effect; inconclusive = small, poorly fitted or top-dose-only effect, or another doubt; inactive = no such curve, though single readings can be large; an effect the other way counts as inactive or inconclusive. Potency is read from the fitted curve at half-maximal effect.
SMILES,GLP-1R inv ag,RGS4 inhibitor,GLP-1R agonist,PTHR1 ag,HEK293 tox
NNc1ccc2c(C(F)(F)F)cc(C(F)(F)F)nc2n1,26.8%,-16.6%,11.5%,i,-16.9%
O=C(/C=C/NCc1cccnc1)c1ccc(Br)cc1,?,-10.9%,24.1%,i,-0.3%
C=CCN(c1ccccc1OC)S(=O)(=O)c1cccc(C(=O)NCc2cccs2)c1,?,-7.3%,11.1%,-13.4%,7.7%
CCOc1ccccc1N1CCN(c2nc3ccccc3nc2C(C#N)C(=O)OC(C)C)CC1 (stereo not given),5.01µM*,-20.0%[56.9 µM],2.4%,-10.3%,-10.4%
CCN1CCN(C(=O)c2[nH]c3ccc(OC)cc3c2C)CC1,4.6%,11.8%,4.2%,i,2.0%
Oc1ccc(C(=S)N2CCN(Cc3ccccc3)CC2)cc1,-6.5%,?,4.9%,i,2.2%
O=C(NC(=S)Nc1ccccn1)c1ccccc1,10µM*,0.8%,-7.2%,-61.0%,?
Cc1cc(C)cc(NC(=O)C(OC(=O)c2cccs2)c2ccccc2)c1 (stereo not given),10µM*,-3.2%,7.7%,-0.2%,3.2%
CC(C)(C)C(=O)Cn1c(=O)n(CCCCCC(=O)NCc2ccc3c(c2)OCO3)c(=O)c2sccc21,?,12.6%,nt,-14.4%,3.5%
COC(=O)c1ccc(NC(=O)CN2C(=O)NC3(CCC(C)CC3)C2=O)cc1 (stereo not given),-26.2%,12.5%,5.8%,-0.9%,-0.5%
O=C(O)CCC(=O)Nc1ccc(C(=O)OC2CCCCC2)cc1,-5.3%,3.2%,1.4%,i,-0.3%
Cc1ccc(-c2c3c(=O)n(C)c(=O)n(C)c3c3n2-c2ccccc2NC3c2ccc(C)cc2O)cc1 (stereo not given),10µM*,3.9%,nt,-20.1%,-13.8%
COc1cccc(C(=O)Nc2nc3ccccc3[nH]2)c1,7.94µM*,-33.3%,-21.3%,-8.3%[57.5 µM],?
O=C1CN(CC(=O)Nc2cccc(Cl)c2Cl)c2ccccc2N1,10µM*,7.7%,9.2%,i,0.8%
CCOC(=O)c1c(-c2ccccc2)oc2ccc(NS(=O)(=O)c3ccccc3)cc12,?,-13.7%,nt,-7.4%,2.2%
CC(C)CNC(=O)c1[nH]c(C(F)(F)F)nc1-c1ccccc1,26.2%,nt,-5.2%,11.1%,3.0%
O=C(Nc1ccccc1Cc1ccccc1)c1oc2ccccc2c1COc1ccccc1,4.47µM*,23.2%,-4.6%,-28.7%,77.9%
Cc1ccccc1-c1noc(-c2cccnc2N(C)Cc2ccc(Cl)cc2)n1,6.2%,23.9%,nt,-15.2%,9.2%
COc1cc(C=O)ccc1OCCCOc1ccccc1C(=O)O,2.24µM*,?,-3.6%,-24.1%[57.5 µM],20.9%
CC(C)C(c1nnnn1Cc1ccccc1)N1CCN(Cc2ccc3c(c2)OCO3)CC1 (stereo not given),8.91µM*,9.1%[11.4 µM],4.6%,-10.5%,23.0%
CCc1ccccc1NC(=O)CCNS(=O)(=O)c1ccc2c(c1)CCN2C(=O)C1CC1,7.4%,-31.4%,19.8%,-16.9%,0.7%
COC(=O)C(=O)C1CCc2c(Cl)cc(OC)c(OC)c2C1=O (stereo not given),4.7%,-22.4%,-1.2%,i,-15.9%
CC1(C)CC(NC(=O)N2c3ccccc3Sc3ccccc32)CC(C)(C)N1,5.01µM*,-43.2%,0.8%,-24.5%,?
Cc1ccc(S(=O)(=O)c2nc(-c3ccccc3)oc2N2CCCCCC2)cc1,6.31µM*,-1.8%,nt,-62.3%,0.0%
Cc1ccccc1C(=O)NC(=O)Nc1ccc(-n2nc(C(F)(F)F)cc2C(F)(F)F)cc1,-5.7%,5.6%,9.7%,-7.1%,2.3%
SMILES,GLP-1R inv ag,RGS4 inhibitor,GLP-1R agonist,PTHR1 ag,HEK293 tox
O=C(NC1CCCCC1)N1CCN(c2nc(-c3ccccc3)cs2)CC1,-1.6%[7.66 µM],18.3%,-1.8%,-53.1%,-7.2%[7.66 µM]
O=C(c1ccc(S(=O)(=O)Nc2ccccc2F)cc1)N1CCCC1,8.4%,-9.9%,0.5%,-53.5%,-1.3%
CC(NC(=O)c1cc(COc2ccc3ncccc3c2)on1)c1ccc(F)cc1 (stereo not given),1.78µM*,-43.0%,9.6%,-47.9%,-7.3%
CCN(CC)CC(O)Cn1c2ccccc2c2ccccc21 (stereo not given),?,-4.4%,17.9%,i,15.8%
CCOC(=O)CC(=O)CSc1nc2c(sc(=S)n2-c2ccc(OCC)cc2)c(=O)[nH]1,?,-23.6%,0.3%,-24.2%,-25.3%
S=C(NC1CCCCC1)N(CCc1nc2ccccc2[nH]1)C1CCCC1,10µM*,-41.0%,-4.6%,-1.9%,?
CCC/C(=C1/c2ccccc2C(=O)N1c1ccccc1)c1ccc(O[C@@H]2CCCCO2)cc1,12.6µM*,-4.7%,-6.2%,i,1.7%
O=C1N[C@@H](Cc2c[nH]c3ccccc23)COC(=O)[C@H](Cc2ccc(F)cc2)C/C=C\C[C@@H]1CC(=O)N(CCO)Cc1ccccc1,3.9%,-14.2%,-3.2%,-10.2%,-29.6%
Cc1noc(C)c1C(=O)OCC(=O)c1c[nH]c2ccccc12,4.6%,14.4%,11.1%,-10.4%,-16.4%
Cc1ccc2cccc(NC(=O)COc3ccccc3[N+](=O)[O-])c2n1,0.2%,13.8%,nt,-19.9%,1.3%
C=C(C)c1cccc(C(C)(C)NC(=O)Nc2nnc(C(C)C)s2)c1,10µM*,20.4%,9.3%,i,7.9%
O=C1NC[C@H](c2ccccc2)OC(=O)[C@H](Cc2ccc(F)cc2)C/C=C\C[C@H]1CC(=O)N(CCO)Cc1ccccc1,5.62µM*,-2.2%,-6.1%,i,-29.1%
O=C(Nc1ccc(Cl)cc1)c1csc([C@@H]2C[C@H](O)[C@@H](CO)O2)n1,-21.1%,nt,-7.2%,i,5.6%
C[C@@H](C(=O)N=c1sc2ccccc2n1C)N1C(=O)C2CC=CCC2C1=O (stereo not given in full),6.9%,12.5%,20.0%,-28.3%,-12.8%
O=C(Nc1ccc(Cl)cc1)Nc1ccc(Cl)c(C(F)(F)F)c1,nt,nt,-3.7%,nt,nt
Oc1ccc2ccccc2c1N=Nc1ccccn1,?,-30.6%,?,i,2.51µM*
Cc1ccc(OCc2nnc(SCC(=O)c3cccs3)n2-c2ccccc2)cc1C,10µM*,5.6%,15.0%,-1.3%[57.5 µM],-4.6%
